In PubChem BioAssay (NCI):
The panel holds about 83,000 compounds, 20% with a hit somewhere; the sample as a whole holds those more often.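 Values shown are percent growth following 48 h exposure of cells in 96-well plates to a single concentration of compound; below 10 was considered active.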 Values without a mark were called inactive. Active and inactive are the calls of the source.

Columns and labels:
Test in all cases: NCI-60 one-dose screen, 48 h (100 = growth as untreated, 0 = no growth, -100 = all killed)
Conditions in all cases: 10 µM unless noted
HCT-15 colon = tested on: HCT-15 colon
HT29 colon = tested on: HT29 colon
SNB-75 CNS = tested on: SNB-75 CNS
SNB-19 CNS = tested on: SNB-19 CNS
U251 CNS = tested on: U251 CNS
PC-3 prostate = tested on: PC-3 prostate
SK-MEL-5 melanoma = tested on: SK-MEL-5 melanoma
UACC-62 melanoma = tested on: UACC-62 melanoma
LOX IMVI melanoma = tested on: LOX IMVI melanoma
SK-MEL-28 melanoma = tested on: SK-MEL-28 melanoma

SMILES	growth (HCT-15 colon)	growth (HT29 colon)	growth (SNB-75 CNS)	growth (SNB-19 CNS)	growth (U251 CNS)	growth (PC-3 prostate)	growth (SK-MEL-5 melanoma)	growth (UACC-62 melanoma)	growth (LOX IMVI melanoma)	growth (SK-MEL-28 melanoma)
CC[CH2][Sn]([Cl])([Cl])[CH2]CC	83.1%	103%	55.9%	88.9%	39.2%	103%	86.4%	60%	27.6%	–
CCOC(=O)N1CC1	96.3%	97.5%	90.8%	98.4%	96.3%	88.1%	101%	88.4%	92.7%	–
O=C(Nc1ccncc1F)c1cn(CC2CC2)c2ccccc12	97.3%	102%	103%	97.2%	98.4%	97.6%	97.3%	95.3%	97%	–
C=C1C(=O)O[C@H]2[C@H]1CC/C(COC(=O)C(=O)c1cn(Cc3ccccc3)c3ccccc13)=C\CC[C@@]1(C)O[C@@H]21	-45.6% (active)	-40.2% (active)	-75.2% (active)	3.39% (active)	-88.7% (active)	-57.9% (active)	-96.6% (active)	-87.4% (active)	-93.3% (active)	–
CN(CCCCN(C)CCOS(C)(=O)=O)CCOS(C)(=O)=O	89.4%	86.9%	88.5%	94.7%	71.8%	85.3%	84.4%	56.1%	58%	–
COc1cc2c(c(OC)c1OC)-c1ccc([O-])c(=O)cc1[C@@H](NC(C)=O)CC2.COc1cc2c(c(OC)c1OC)-c1ccc([O-])c(=O)cc1[C@@H](NC(C)=O)CC2.[Cu+2]	15.8%	9.61% (active)	50.1%	25.2%	22.3%	35.1%	19.2%	23.5%	36.3%	–
CCOP1(=O)CC(C)=C(Cl)C(P(=O)(OCC)OCC)C1 (centres undefined)	101%	96.2%	78.7%	89.9%	101%	92.6%	101%	92.3%	92.6%	–
COc1cc(/C=C/[N+](=O)[O-])cc(OC)c1	-44.5% (active)	-25.6% (active)	25.1%	24.6%	-50.9% (active)	-25.4% (active)	8.23% (active)	2.61% (active)	-93.9% (active)	-16.9% (active)
COc1ccc(-n2c(C)nc3cc(OC)c(OC)cc3c2=O)cc1OC	111%	106%	92.2%	102%	94.4%	101%	104%	104%	101%	–
CCC(CC)CC1(C)CC2(C)CCOC2OO1 (centres undefined)	104%	100%	98.8%	103%	102%	99.8%	98.5%	95.4%	102%	109%
Fc1ccc(C2=CCNCC2)cc1	109%	109%	84.1%	109%	96.9%	101%	91.9%	86.4%	90.1%	–
NC(=O)CNc1ccc([As]=[As]c2ccc(NCC(N)=O)cc2)cc1 (centres undefined)	44.1%	38.9%	24.5%	48.6%	12%	58.3%	23.7%	26.1%	26.2%	–
COc1ccc(S(=O)(=O)N(Cc2ccc3c(c2)C=CC(C)(C)O3)c2ccccc2)cc1OC	74.9%	72.9%	83.1%	93.7%	89.1%	73.7%	3.42% (active)	79.1%	74.2%	–
O=C1N[C@@H]2[C@@H](O)[C@@H](O)[C@H](O)C[C@H]2c2cc3c(c(O)c21)OCO3	1.81% (active)	-14.9% (active)	-25.3% (active)	-8.68% (active)	-10.5% (active)	-8.66% (active)	-72.7% (active)	-48.3% (active)	-48.8% (active)	–
CC(=O)Nc1ccc(NC(=O)c2ccc([As](O)O)cc2)cc1	85%	112%	89.4%	92.9%	56.5%	100%	98.1%	78.3%	76.4%	–
O=c1[nH]cc(N(CCCl)CCCl)c(=O)[nH]1	75.6%	63.4%	62.9%	65.1%	64.7%	49.5%	82%	64%	46%	–
c1ccc(Nc2nc(-c3ccccc3)c[se]2)cc1	86.9%	102%	83%	91.7%	84.4%	83.6%	89.2%	78.7%	93.5%	–
C=CC[Se]C(=O)c1ccccc1OC(C)=O	17.8%	14.4%	-65.1% (active)	-23.2% (active)	-44% (active)	-28.3% (active)	-35.7% (active)	-15.2% (active)	21.7%	–
COC(=O)[C@@H](C)C[C@H](Cc1ccc(F)cc1)NC(=O)c1csc([C@@H](C[C@H](C(C)C)N(C)C(=O)[C@@H](NC(=O)[C@H]2CCCCN2C)C(C)C)OC(C)=O)n1	15.6%	3.51% (active)	63.8%	36.6%	6.95% (active)	28.4%	-32.8% (active)	42.2%	23.1%	58.9%
c1cc2c(c3c1CCNC3)OCO2	102%	91.8%	86.8%	106%	92.6%	102%	101%	100%	95.7%	109%
Cc1cc(N(CCCl)CCCl)ccc1C=Nc1ccc(-c2csc(Cc3ccccc3)n2)cc1	76.1%	88.3%	50.3%	81.1%	62.7%	53%	84.1%	48.6%	63.2%	–
Cc1cc(C)cc(Nc2nc3c(s2)CC[C@@]2(C)C3=CC[C@@H]3[C@@H]2CC[C@]2(C)C(=O)CC[C@@H]32)c1	19.1%	12.3%	70.5%	60.1%	46.6%	33.1%	91.6%	52.9%	4.43% (active)	59.1%
C=C1C[C@](OC)([C@H](O)C(=O)N[C@@H](OC)[C@@H]2C[C@@H](O)C(C)(C)[C@@H](C[C@@H](COC)OC)O2)O[C@H](C)[C@@H]1C	-51.3% (active)	-68.7% (active)	-100% (active)	-10.7% (active)	-61.9% (active)	-25.5% (active)	-100% (active)	-92.5% (active)	-81.8% (active)	–
O=C(O)c1ccc([S-])cc1.[Au+].c1ccc(CN2[CH-]N(Cc3ccccc3)C(c3ccccc3)=C2c2ccccc2)cc1	-89.3% (active)	-24.7% (active)	-9.88% (active)	-66.8% (active)	-82.5% (active)	-25.6% (active)	-92.9% (active)	-51.6% (active)	-78.9% (active)	-20.2% (active)
[Cl][Hg][n]1c(-c2ccco2)nc2ccccc21	92%	104%	91.7%	93.1%	91.5%	98.5%	97%	95.8%	15.4%	–
CC(CC1CCCCC1)NCc1ccccc1 (centres undefined)	94.4%	93.2%	100%	100%	106%	88.6%	99.1%	93.3%	83.7%	103%
O=C1OCC2=C1C(c1ccccc1)c1cc3c(cc1N2)OCO3 (centres undefined)	10.9%	4.87% (active)	45.9%	36.2%	9.54% (active)	25.9%	-39.6% (active)	31%	26.2%	–
NC(=Nc1ccccc1)N[N+](=O)[O-]	105%	100%	87.5%	96.9%	111%	94.2%	103%	94%	103%	–
